High-throughput results deposited in PubChem by several laboratories.
Her2 expr inh: inhibitors of Her2 protein expression, primary screen, SKBR-3 cells, AlphaScreen, 66K library. Receptor tyrosine-protein kinase erbB-2 (Homo sapiens), P04626. 0.69% of 65,000 active. HER2 level % of control, % at 10 µM. SKBR-3 HER2 protein level, 18-24 h; stronger effect = lower value;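 active means HER2 level under 5% of the carrier-only control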
M1 ag: M1 muscarinic receptor agonists, primary screen, CHO-M1 cells, Fluo-4 calcium, agonist mode; Muscarinic acetylcholine receptor M1; Fluo-4 calcium fluorescence; stronger effect = higher value; B-score at 10 µM; 3% of 64,000 active;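 active means fluorescence rise, raw or as B-score row- and column-corrected plate score, outside the 99.7% band of its plate's samples, either direction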
Cav32 inh: Cav3.2 calcium influx blockers – cell-based, Fluo-4 calcium fluorescence, FDSS, MLSMR library, primary screen | Voltage-dependent T-type calcium channel subunit alpha-1H (Homo sapiens), O95180 | Cav3.2-expressing cells; stronger effect = lower value | B-score at 10 µM | 4% of 100,000 active;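 active means single-dose well whose peak fluorescence ratio is a statistical outlier from its plate by either plate-standardised score or position-corrected B-score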
M1 antagonist: antagonists of rat M1 muscarinic receptor; Muscarinic acetylcholine receptor M1 (Rattus norvegicus), P08482; CHO-M1 cells, Fluo-4 calcium, ACh EC80 antagonist mode; stronger effect = lower value; B-score at 10 µM; 3.4% of 64,000 active; AID 628, 2007;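 active means calcium fluorescence response, raw or row-and-column corrected B-score, differing from the plate sample mean either way at a set confidence level, mostly lower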
PLAP activator: PLAP enzyme activators, biochemical, luminescence, HTS; activation fold at 20 µM; Alkaline phosphatase, placental type (Homo sapiens), P05187; purified PLAP enzyme, luminescent substrate read-out; stronger effect = higher value; 1.2% of 96,000 active; in the data active means activation fold above about 2
M1 antag conf: rat M1 muscarinic receptor antagonists, confirmation, CHO cells, Fluo-4 calcium, duplicate; AID 677, 2007; shares compounds with M1 antagonist; ACh EC80 antagonism; stronger effect = lower value; calcium response (max-min fluorescence) at 10 µM; 43% of 1,700 active;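 active means calcium response below the same-plate mean of wells given acetylcholine alone at its 80%-effect dose, minus 3 SD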
mGluR4 antag: human mGluR4 response to M1 antagonist hits, M1 allosteric modulator project, cell-based, antagonist mode, secondary assay 1; shares compounds with M1 antagonist; fluorescence response (max-min) at 10 µM; CHO-mGluR4 calcium flux, Fluo-4 fluorescence, glutamate EC80; stronger effect = lower value; 0.9% of 1,700 active;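 active means fluorescence response below the plate's average for near-maximal glutamate wells, less 3 SD of those wells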;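 further: raw unnormalized fluorescence span taken in the window right after glutamate addition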
Numbers stand for hits; - = inactive; . = no result shown. Compounds with a hit are over-represented: about 7.9% of the library has one in this group of screens.

SMILES	Her2 expr inh	M1 ag	Cav32 inh	M1 antagonist	PLAP activator	M1 antag conf	mGluR4 antag
CN(C)CCCOC(=O)C1c2ccccc2Oc2ccccc21	-	-	-	-12.3	-	22.3	-
CCOC(=O)C1=C(C)N=C2SC(C)C(=O)N2C1c1ccc(OCC)c(OCC)c1 (centres undefined)	-	-	-	-	-	.	.
O=C(CN1C(=O)NC2(CCCCCCC2)C1=O)N1CCc2ccccc2C1	.	.	-	.	-	.	.
CC(C)Oc1ccc(N2CC(C(=O)OCC(=O)NCc3ccccc3)CC2=O)cc1 (centres undefined)	.	.	-	.	-	.	.
O=C(CC(c1ccc(F)cc1)c1ccco1)N1CCOCC1 (centres undefined)	-	-	.	-	-	.	.
CCN1C2=NCCCN2c2cc(C)c(C)cc21	-	-	-	-	-	.	.
Cc1nc(CCNS(=O)(=O)c2cccs2)cs1	-	-	-	-	-	.	.
CC1CCCN(CCC(=O)c2ccc(Br)cc2)C1 (centres undefined)	-	-	-	-4.54	-	-	-
CCN(CC)S(=O)(=O)c1cc(Br)c(C)cc1OC	-	-	.	-	-	.	.
COC(=O)c1[nH]c2ccc(C)cc2c1NC(=O)CN1CCCCC1C (centres undefined)	-	.	.	.	.	.	.
Cc1ccc(S(=O)(=O)N2CCC(=O)N(C(COCc3cccc(C(F)(F)F)c3)Cc3ccccc3)CC2)cc1 (centres undefined)	.	.	-	.	.	.	.
COc1ccccc1Nc1nc2ccccc2[nH]1	-	-	-	-	-	.	.
COC(=O)N1CC(C)N(C(=O)OC)CC1C (centres undefined)	-	-	-	-	-	.	.
C=C1CCN([C@@H](CC(C)C)C(=O)NCc2ccco2)S(=O)(=O)c2ccccc21	.	.	-	.	.	.	.
CCOCCCn1cnc2c(c1=O)c1nc3ccccc3nc1n2-c1ccc(C)cc1	-	-	-	-	-	.	.
COc1ccc(OC)c(S(=O)(=O)Nc2ccc3oc4c(c3c2)C(=O)CCC4)c1	-	-	-	-1.28	-	-	-
CCOC(=O)c1c(C)n(C)c2ccc(OCC(O)CN(CC)CC)cc12 (centres undefined)	-	-	-	-	-	.	.
CCN(CC)CCCNC(=O)c1cc(-c2ccc(Cl)c(Cl)c2)on1	-	-	-	-3.01	-	474	-
CCN1CCN(c2ncc(C(=O)Nc3cc(Cl)ccc3OC)c3ccccc23)CC1	-	-	.	-21	-	21	-
CN(CCNC(=O)c1cc2c(=O)n(C)c3ccccc3c2n1C)Cc1ccccc1	-	-	-	-3.8	-	-	-
Cc1onc(-c2ccccc2Cl)c1C(=O)Nc1ccc(-c2nnc3n2CCCCC3)cc1	-	-	-	-2.3	-	408	-
CCc1ccccc1OCCCCN1CCCC1	-	-	-	-4.32	-	-	-
CCOc1ccc(C(=O)Nc2ccc(N3CCN(C)CC3)cc2)cc1Br	-	-	.	-3.48	-	361	-
CCn1c(=O)[nH]c2cc(C(=O)N3CCN(c4ccccc4)CC3)ccc2c1=O	-	-	-	-	-	.	.
Cc1ccc(-c2[nH]nc3c2C(c2ccc(OC(=O)N4CCOCC4)cc2)C(C#N)=C(N)O3)cc1 (centres undefined)	-	-	-	-	-	.	.
SMILES	Her2 expr inh	M1 ag	Cav32 inh	M1 antagonist	PLAP activator	M1 antag conf	mGluR4 antag
C#C[C@]1(O)CC[C@H]2[C@@H]3CCc4cc(O)ccc4[C@H]3CC[C@@]21C	-	.	-	.	.	.	.
N#C/C(C(=O)c1ccccc1)=C1/CCCCCN1	-	-	-	-2.4	-	-	-
Cc1ccc(Cn2nnc3c(=O)n(CC(=O)N4CCN(c5ccccc5)CC4)cnc32)cc1	-	-	-	-4.74	-	-	-
O=C(CNC(=O)/C(=C\c1ccc(F)cc1)NC(=O)c1ccccc1)OCc1ccccc1	.	.	-	.	-	.	.
c1ccc(Cn2nnc(CNc3ccccc3)c2-c2c(CNc3ccccc3)nnn2Cc2ccccc2)cc1	.	.	-	.	.	.	.
C=CCc1ccc(OCC(O)CN2CCCCC2C)c(OC)c1 (centres undefined)	-	-	-	-2.5	-	-	-
CC(=O)n1c(Cl)c(NC(=O)CCl)c2ccccc21	.	.	-	.	-	.	.
Cc1cc(N2CCOCC2)nc2ccc(NC(=O)CCC(=O)N3CCCCC3)cc12	-	-	-	-2.6	-	-	-
CC1CCCCC1N1CN=C(Nc2nc3ccccc3s2)NC1 (centres undefined)	.	.	-	.	-	.	.
CCc1ccc(CN(C)CCc2ccccn2)cc1	-	-	-	-7.31	-	357	-
Cc1cccc(NC(=O)C2CCN(S(=O)(=O)c3cccs3)CC2)n1	-	-	-	-2.95	-	-	-
CC1(C)CN(c2ccccc2)N(Cc2ccc(F)cc2)C1=O	.	.	-	.	-	.	.
CCO[C@H]1OC(C(N)=O)=C[C@@H](C2CC2)[C@@H]1CCCO	.	.	-	.	.	.	.
O=C(NCCCN1CCCCCC1)C1CC(=O)N(CCc2ccccc2)C1 (centres undefined)	-	-	-	-	-	.	.
Cc1cc(C)c2c(CN3CCN(C/C=C/c4ccccc4)CC3)cc(=O)oc2c1	-	-	-	-3.6	-	259	-
CCOC(=O)N1CCC(NC(=O)c2cc(C(=O)NCc3cccc(Cl)c3)ccc2CO)CC1	-	-	-	-	-	.	.
COC(=O)N1CC(c2ccccc2)CC1=O (centres undefined)	-	-	-	-2.3	-	-	-
C(=N\c1nc2ccccc2n1CCN1CCCCC1)/c1cccs1	-	-	-	-	-	.	.
O=C(C1CCCN(Cc2ccccc2Br)C1)N1CCCCC1 (centres undefined)	-	-	-	-2.32	-	397	-
O=C(NCC1(c2ccccc2)CCCC1)C(=O)N1CCOCC1	.	.	-	.	.	.	.
N#Cc1c(-n2cccc2/C=N/O)sc2c1CCCC2	-	-	.	-7.01	-	248	-
Cc1c(C=O)c2ccccc2n1CC(=O)N1CCc2ccccc2C1	.	.	-	.	.	.	.
CCCCNC(=S)NNC(=O)c1nn(C)cc1Cl	.	.	-	.	.	.	.
CCOc1cc(C#N)c(NC(=O)c2ccco2)cc1OCC	-	-	-	-11	-	-	-
CN1C(C(=O)NCc2ccc(OC(F)(F)F)cc2)CC2Cn3c(nc4cc5ccccc5cc43)C21 (centres undefined)	.	.	-	.	.	.	.
Cc1ccc(NC(=O)CS(=O)CC(=O)NC2CCN(Cc3ccccc3)CC2)c(C)c1 (centres undefined)	-	-	-	-7.8	-	-	-
c1cncc(-c2nc(NCc3ccco3)c3ccccc3n2)c1	-	-	-	-2.74	-	498	-
